Hits are enriched below; roughly 4% of the tested compounds scored in any of these assays.
KKLEB cytotox: counter-screen for CF NF-kB inhibitors: cytotoxicity. KKLEB CF airway cells viability, ATPlite luminescence, overnight; hits give low values; cells stimulated with P. aeruginosa culture filtrate. hit rate 0.36% among 360,000. activity change (cytotoxicity), % at 5 µM;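 active means corrected activity change at or below -50% at 5 µM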
TWEAK-Fn14 inh: inhibitors of TWEAK-Fn14 interaction signaling; inhibition, % at 10 µM; hit rate 2% among 360,000; TWEAK-stimulated Fn14 reporter cells, luciferase luminescence, 8 h; AID 1159606; in the data active means inhibition above about 50%
HIF-2a block: inhibitors of HIF-2a. 786-0 RCC cells HIF-2a reporter, luciferase luminescence, overnight. inhibition, % at 18.8 µM. hit rate 0.72% among 360,000. AID 624352;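 active means inhibition of the luminescence signal of 40% or more relative to plate controls, in a single-dose primary screen at 18.75 µM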
Peg3 prom inh: reduces Peg3 promoter-driven luciferase expression in HeLa; HeLa PEG-Prom luciferase reporter, luminescence, overnight; inhibition, % at 20 µM; hit rate 1.7% among 360,000; AID 588405;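 active means inhibition of at least 50% at 20 µM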
CF NFkB inh: inhibitors of cystic fibrosis induced NF-kB | inhibition, % at 5 µM | KKLEB NF-kB-GFP reporter, PAF-induced, GFP fluorescence overnight | AID 588850 | hit rate 0.86% among 360,000;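 active means at least 50% inhibition at 5 µM, scaled per plate between neutral and stimulator controls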;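 further: PAF is a Pseudomonas aeruginosa culture filtrate used as stimulus; plate controls were PAF-stimulated DMSO wells for no effect and unstimulated DMSO wells for full effect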
TROY NFkB inh: inhibitors of TROY-dependent NF-kB signaling; Q293 LMP1-TROYcd NF-kB luciferase reporter, 4 h; inhibition, % at 10 µM; hit rate 0.98% among 360,000;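 active means compounds whose plate-normalised and pattern-corrected inhibition of the luciferase reporter signal at the single screening dose is 50% or more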
* marks the source's active call; other numbers are inactive results; · = not tested or not shown.

SMILES	KKLEB cytotox	TWEAK-Fn14 inh	HIF-2a block	Peg3 prom inh	CF NFkB inh	TROY NFkB inh
COc1ccccc1C(=O)NNC(=O)c1cccc(F)c1	1.9	66.8*	-65.7	-87.7	-12.8	8.0
CN(C(=O)c1ccc(NC(=O)Cc2ccc(NC(=O)C3CCCN(C(=O)CCc4ccccc4)C3)cc2)cc1)C1CC1 (configuration not stated)	5.4	18.2	3.5	-31.1	7.2	10.9
CC(C)Sc1nc(-c2ccccc2)cc(=O)[nH]1	-15.2	-5.9	12.7	12.3	2.9	9.1
CCCNc1ccc(C(=O)OCC)cc1[N+](=O)[O-]	3.7	-15.5	-279.1	-336.0	8.6	-29.2
O=C(c1ccc(S(=O)(=O)Cc2ccccc2Cl)c([N+](=O)[O-])c1)N1CCN(c2ccccn2)CC1	-21.0	68.8*	12.7	38.8	44.7	37.6
Cc1ccc(OCCCCCCN2CCNCC2)c(Br)c1	-0.6	57.7*	-109.0	-115.0	4.6	48.6
C=C(C)Cn1c2ccc(NC(=O)NCCc3ccccc3)cc2c(=O)n1C	1.2	-7.0	-18.2	-23.2	-15.2	-42.3
C(=N\Nc1nc(-c2ccccc2)cs1)/c1ccncc1	17.3	-8.0	-235.6	-239.3	-24.1	-13.6
CCCc1cc(=O)oc2cc(C)cc(OCC(=O)Nc3cccnc3)c12	-3.3	-25.8	12.4	86.9*	-17.8	4.3
COC(=O)C(C(C)=O)C1=C/C(=N\S(=O)(=O)c2ccc(C)cc2)c2ccccc2C1=O (configuration not stated)	5.9	17.1	5.3	19.8	3.7	-0.2
Cc1ccc2nc(-c3ccc(NC(=O)C4CCCO4)cc3)[nH]c2c1 (configuration not stated)	7.4	69.8*	-45.8	-31.1	-2.6	44.2
Cc1c(CN(C)C)c2c(n1Cc1ccccc1)C(=O)c1ccc(Br)cc1-2	-24.6	-8.7	-5.7	67.4*	6.7	-3.2
CCN(CC)CCNC(=O)C1(O)c2cc(Br)ccc2NC(=O)N1c1ccccc1 (configuration not stated)	-6.3	-5.9	11.6	4.9	6.5	-8.6
CCOC(=O)c1c(-c2ccccc2)csc1NC(=O)CCN1C(=O)c2ccccc2C1=O	0.3	-10.0	7.3	1.3	3.3	6.5
NC(=O)c1cccc(-c2cnc3c(Nc4cccc(OC(F)(F)C(F)F)c4)nccn23)c1	-10.4	72.2*	-242.4	-116.7	10.9	45.6
COc1ccc(NC(=O)CSc2nc3ccccc3c(=O)n2CCNC(C)=O)c(OC)c1	0.1	0.1	0.2	7.8	-2.8	5.0
CC(OC(=O)Cc1c[nH]c2ccccc12)C(=O)Nc1ccccc1F (configuration not stated)	16.9	-1.4	7.8	3.5	7.5	-1.0
CC(=O)NC(c1cccc(F)c1)c1nc(-c2cc(F)cc(Cl)c2)cs1 (configuration not stated)	1.3	-2.8	-31.5	-12.1	-5.5	-6.5
Fc1ccc(NC(=S)N2CCCN(c3ccc(C(F)(F)F)cn3)CC2)c(F)c1	-3.8	32.5	-1.5	-1.7	20.5	26.9
COc1cc2ccccc2cc1C(=O)Nc1ccc(N2CCN(C(=O)C(C)C)CC2)cc1	5.9	31.8	-13.1	76.6*	-29.6	44.3
Cc1ccc2nc(NC(=O)C3CCN(S(=O)(=O)c4cccs4)CC3)sc2c1	9.7	79.5*	3.0	13.6	-1.5	39.6
COc1ccc(Cc2nnc(SCC(=O)Nc3cc(Cl)ccc3C)[nH]c2=O)cc1	8.8	-4.3	11.4	-6.4	3.7	5.1
CCOC(=O)CN(C(=O)CSc1nnc2c(n1)[nH]c1ccc(OC)cc12)c1ccc(F)cc1	7.6	66.5*	13.2	35.9	-9.8	74.5*
CCOc1cc(N2CCOCC2)c(OCC)cc1NC(=O)COC(=O)CCn1c(C)csc1=O	-5.1	-1.3	5.0	-7.1	22.8	-9.6
O=C(CN1CCC(n2nnc3cc(C(F)(F)F)ccc32)CC1)Nc1ccc2c(c1)OCCO2	-3.8	74.5*	28.0	-78.6	-13.9	63.7*
SMILES	KKLEB cytotox	TWEAK-Fn14 inh	HIF-2a block	Peg3 prom inh	CF NFkB inh	TROY NFkB inh
C=CCn1c(C)cc(C(=O)Cn2nc(C(=O)O)c3ccccc3c2=O)c1C	-25.4	55.3*	-189.0	-216.0	12.3	35.1
O=C(O)/C=C/c1ccc([N+](=O)[O-])o1	11.7	2.8	7.0	5.7	6.7	0.8
COc1ccc(NC2CCCN(C(=O)c3cccc(C)n3)C2)cc1OC (configuration not stated)	0.0	12.1	13.8	4.3	1.4	17.7
CN(C)CCNc1ccc(CO)c2sc3ccc(O)cc3c(=O)c12	8.3	-89.8	49.8*	100.0*	-188.6	-52.5
CCC(C)Sc1ccc(-c2nc3ccc(C)cn3c2NCc2ccccc2)cc1OC (configuration not stated)	-25.6	-5.5	-199.6	87.8*	30.2	-40.2
CCCCCCCCN1C(=O)[C@H](CC(=O)NCCCC)C[C@@]2(C(=O)OC)CCCCC=C12	·	14.5	4.8	·	·	5.3
COc1cccc(-c2nn(C)c3sc(C(=O)N4CCN(c5ccccn5)CC4)cc23)c1	-4.8	68.7*	-6.6	56.5*	6.0	61.8*
O=C1C(Br)=C(c2ccccc2)C(c2ccccc2)=C1c1ccccc1	-74.1*	56.5*	9.6	104.7*	78.6*	-3.7
COc1cc(/C=N/Nc2ccc(S(N)(=O)=O)cc2[N+](=O)[O-])cc(OC)c1O	20.6	-49.6	8.5	20.0	-15.8	59.3*
Cc1sc2ncnc(N3CCC(C(=O)NNC(=O)c4ccccc4Cl)CC3)c2c1C	7.5	29.8	26.4	29.2	5.7	21.0
COc1ccc2nc(C)cc(N3CCN(S(=O)(=O)c4ccccc4F)CC3)c2c1	-0.8	-11.5	6.3	8.8	-9.0	-6.0
NC(Cc1ccc(Cl)cc1)c1csc(Nc2nccc(C(F)(F)F)n2)n1 (configuration not stated)	-23.0	-20.6	9.6	82.7*	-3.9	-9.5
Cc1ccc(OCC(O)Cn2c(=N)n(Cc3ccccc3)c3ccccc32)cc1 (configuration not stated)	-21.3	12.0	-1.2	108.4*	6.8	-11.3
Cc1ccc(C)c(/C=N/n2cc(-c3ccccc3)[nH]c2=S)c1	3.0	14.4	-30.7	-19.4	-5.6	53.0*
Cc1ccc(Sc2nc(-c3ccccc3)nnc2C(F)(F)F)cc1	2.3	32.4	3.6	105.1*	17.0	26.9
O=C(C#Cc1ccccc1)Nc1cccc(F)c1	-56.7*	69.8*	-130.8	-30.8	58.1*	-1.0
O=C(Nc1nnc(SCC(=O)N2CCCc3ccccc32)s1)c1ccc2ccccc2c1	-50.2*	26.0	-178.9	-210.3	5.3	-6.2
O=C(NCc1cccnc1)/C(=C/c1ccc(-c2cccc(C(F)(F)F)c2)o1)NC(=O)c1ccccc1	-4.9	31.2	17.3	25.4	-6.4	3.2

Screening data from PubChem.
